According to PubChem BioAssay AID651820 (National Center for Advancing Translational Sciences (NCATS), 2012):
About 12,000 (3.5%) of roughly 340,000 compounds were called active. Inconclusive results (about 18%) are left out. The entries come from a sample that favours actives as a whole. A number with no mark means an inactive call. Calls follow the shape of the dose curve; as a rule, active = well fitted inhibition curve with a large enough effect; inconclusive = small, poorly fitted or top-dose-only effect, or another doubt; inactive = no such curve, though single readings can be large or run the other way.
% is scaled to controls: 0 for no effect and ±100 for the full control effect; potency is read from the fitted curve at half-maximal effect.

Assay: qHTS Assay for Inhibitors of Hepatitis C Virus (HCV)
Conditions: Huh7.5.1 HCVcc-Cre infection, luciferase reporter, 44 h; series mostly up to 41.8 µM; activity change, negative = inhibition: at the top concentration
Outline: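 HCVcc-Cre virus at an moi near 0.5 was added right after compound to cells cultured 4 h from seeding (1,000 cells/well). Luciferase activity was determined 44 h later, 15 min after substrate addition at RT.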
With `O=C(c1cc(COc2ccc(F)c(F)c2)on1)N1CCOCC1` the “activity change, negative = inhibition” value was 0.0465%. For `CCOC(=O)c1cc(Sc2ccccc2N)cc(C(=O)OCC)n1`, the “activity change, negative = inhibition” value was -19.6%. With `Cc1cccc(C(=O)OCC(=O)NC(C)C2CC3CCC2C3)c1O` (stereo unspecified) the “activity change, negative = inhibition” value was -4.42%. In the case of `CCn1c(COc2ccc(OC)cc2)nnc1SCC(=O)Nc1cc(OC)ccc1OC`, the Potency was 1.26 µM (active). With `CCCn1c(C)cc(/C=C(\C#N)C(=O)OCC(=O)N(C)c2c(N)n(Cc3ccccc3)c(=O)[nH]c2=O)c1C` the “activity change, negative = inhibition” value was -12.5%. For `COC1=NC2=NCCN2C(OC)=N1`, the “activity change, negative = inhibition” value was -0.005%. In the case of `COc1ccc(S(=O)(=O)NCCOc2ccccc2)cc1F`, the “activity change, negative = inhibition” value was 1.65%. With `COc1cc(Br)c(-c2sc(Nc3ccccc3)n[n+]2-c2ccccc2)cc1OC` the “activity change, negative = inhibition” value was 5.25%. In the case of `Cc1ccc(S(=O)(=O)N2CC(O)C[C@H]2C(=O)OCC(=O)Nc2ccc(N3CCOCC3)cc2)cc1C` (stereo partly specified), the “activity change, negative = inhibition” value was -0.0858%. For `CCOc1ccc(-c2nnc3ccc(SC)nn23)cc1`, the “activity change, negative = inhibition” value was -21.9%. For `CCc1ccccc1NC1c2ccccc2C(=O)N1c1cccnc1` (stereo unspecified), the “activity change, negative = inhibition” value was 11.1%. For `CCN(CC(=O)Nc1ccc(OC)cc1)C(=O)c1ccc(=O)n(Cc2ccccc2)n1`, the “activity change, negative = inhibition” value was 0.141%. In the case of `COc1ccc(OC)c(Nc2nc(-c3ccc(O)c(O)c3)cs2)c1`, the Potency was 10 µM (active). For `CN(C)C(CNC(=O)c1cccc(S(=O)(=O)Nc2ccc(Br)cc2)c1)c1ccco1` (stereo unspecified), the “activity change, negative = inhibition” value was 10%. For `COC1C(CO)OC(n2cnc3c(=S)nc(N)[nH]c32)C1O` (stereo unspecified), the “activity change, negative = inhibition” value was 21.9%. With `CC(NC(=O)COC(=O)c1ccc2ccccc2n1)c1ccccc1` (stereo unspecified) the “activity change, negative = inhibition” value was 14.5%. With `O=C(O)CSCC(=O)Nc1cccc(C(F)(F)F)c1` the “activity change, negative = inhibition” value was 5.73%. In the case of `O=C(COC(=O)c1ccc2ncsc2c1)Nc1ccc(Cl)cc1`, the “activity change, negative = inhibition” value was 7.39%. With `CN(C(=O)COC(=O)c1nc(Cl)ccc1Cl)C1CCS(=O)(=O)C1` (stereo unspecified) the “activity change, negative = inhibition” value was -7.4%. In the case of `COc1ccc(Nc2ccc3ccccc3c2)cc1`, the “activity change, negative = inhibition” value was -3.86%. For `CC(CC(=O)O)CC(=O)NNC(=O)c1cccc(Br)c1` (stereo unspecified), the “activity change, negative = inhibition” value was 7.99%. In the case of `COc1ccc([N+](=O)[O-])cc1-c1nc2ccccc2nc1-c1ccccc1`, the “activity change, negative = inhibition” value was -2.01%. For `O=C(Nc1cccc(C(F)(F)F)c1)c1ccc(N2CCNCC2)c([N+](=O)[O-])c1`, the Potency was 12.6 µM (active). With `Cc1cc(NC(=O)CN2C(=O)NC(CC(C)C)C2=O)no1` (stereo unspecified) the “activity change, negative = inhibition” value was 18.5%. With `CCN(CC)S(=O)(=O)c1ccc(CNC(=O)CN2C(=O)NC3(CCc4ccccc43)C2=O)cc1` (stereo unspecified) the “activity change, negative = inhibition” value was 8.18%. For `COc1cccc(-n2c(SCC(=O)NC3CCS(=O)(=O)C3)nc3ccccc3c2=O)c1` (stereo unspecified), the “activity change, negative = inhibition” value was 21.3%. For `CN(CC#CCC(c1ccccc1)c1ccccc1)C(C)(C)C`, the Potency was 10 µM (active). In the case of `Cn1c(/C(C#N)=C2/CCCCCN2)nc2ccccc21`, the “activity change, negative = inhibition” value was -26.8%. `Cc1cc2oc(=O)cc(-c3ccccc3)c2c(C)c1-c1ccc(OC(F)(F)F)cc1` gave an activity change, negative = inhibition of -14.5% [at 8.37 µM]. For `CCN1C(=O)[C@@H]2[C@@H](c3ccc(-c4ccc(OC)cc4)c(OC)c3)N3CCC[C@@]3(C(=O)OC)[C@@H]2C1=O`, the “activity change, negative = inhibition” value was -15.4%. In the case of `COc1ccc(S(=O)(=O)Nc2ccc3oc(C)c(C(C)=O)c3c2)cc1`, the Potency was 7.94 µM (active). With `Cc1ccccc1NC(=O)Cc1nc(COC(=O)c2ccc(C(F)(F)F)cc2)cs1` the “activity change, negative = inhibition” value was -7.12%. With `CC1C(=O)Nc2ccc(S(=O)(=O)N3CCN(c4ccccc4F)CC3)cc2NC1=O` (stereo unspecified) the “activity change, negative = inhibition” value was -29.1%. For `C[C@H](NC(=O)c1ccccc1Cl)C(=O)OCC(=O)N1CCN(c2ccccc2)CC1`, the “activity change, negative = inhibition” value was 12.9%. For `CCC1(c2ccccc2)NC(=O)N(CC(=O)Nc2ccccc2C(=O)NC2CCCC2)C1=O` (stereo unspecified), the “activity change, negative = inhibition” value was -12.5%. For `CCOc1cc(N2CCOCC2)c(OCC)cc1NC(=O)COC(=O)[C@H](Cc1c[nH]c2ccccc12)NC(C)=O`, the “activity change, negative = inhibition” value was 18.6%. For `C=CC[C@H](CC(=O)NCCO)C(=O)N[C@@H](COC(=O)[C@@H](CC=C)Cc1ccc(F)cc1)Cc1c[nH]c2ccccc12`, the “activity change, negative = inhibition” value was -1.64%. For `O=C(CCCOc1ccccc1)NNC(=O)c1ccc(Cl)cc1`, the “activity change, negative = inhibition” value was 22.7%. In the case of `C=CCn1c(=N)n(CC(O)COc2ccc(OC)cc2)c2ccccc21` (stereo unspecified), the Potency was 5.62 µM (active). For `COc1ccc(OC)c(C(c2nnnn2C(C)(C)C)N2CCc3ccccc3C2)c1` (stereo unspecified), the Potency was 7.94 µM (active). In the case of `CCC1([N+](=O)[O-])COC(c2ccc(C)cc2)OC1` (stereo unspecified), the “activity change, negative = inhibition” value was 3.04%. For `Cc1ccccc1-n1nc(C)c2cc(C(=O)NC3CC3)sc21`, the “activity change, negative = inhibition” value was -26.6%. For `OC(COc1ccc(F)cc1Cl)CN1CCc2ccccc2C1` (stereo unspecified), the “activity change, negative = inhibition” value was 9.89%. For `Cc1ccccc1C(=O)NC(=S)Nc1ccc(N2CCN(C(=O)c3ccccc3)CC2)cc1`, the Potency was 11.2 µM (active). For `CCSc1nsc(NC(=O)Nc2cccc(C(C)=O)c2)n1`, the Potency was 11.2 µM (active). For `COCC(=O)N(C)[C@H]1C[C@H]2c3cc(Oc4ccccc4C)ccc3CCN2C(=O)[C@H]1[C@H](C)O`, the “activity change, negative = inhibition” value was 1.89%. With `CCC(=O)c1ccc(OCC(=O)Nc2ccc(N3CCCCC3)cc2)cc1` the Potency was 11.2 µM (active). With `CN(C)S(=O)(=O)c1cccc(NC(=O)COC(=O)/C=C/c2cccs2)c1` the “activity change, negative = inhibition” value was 7.42%. For `Clc1ncn(CCOc2ccccc2)c1Cl`, the “activity change, negative = inhibition” value was 29%. For `CC(=NNC(=O)c1ccc2nc[nH]c2c1)c1ccc(Br)cc1`, the “activity change, negative = inhibition” value was -2.36%. With `COc1ccc(-c2cc(C(=O)NCCCN3CCCC3=O)c3ccccc3n2)cc1OC` the “activity change, negative = inhibition” value was 17%.
